In the supplement of paper PMC10849652:
Targets with a hit are over-represented here; the source holds about 7,900 in all. About 0.6% of all pairs of compound and target were hits.

compound: c1cc(OCCN2CCCCC2)cc(-c2n[nH]c3ccc(-c4nnc[nH]4)cc23)c1; test: log2 fold change, soluble protein after heating vs DMSO (PISA); higher = thermal stabilisation; K562 cells, 10 uM, 30 min; active = over 0.2 and 3.5 SD of the protein, either way, in both replicates (recomputed)
In short: (§1)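 K562 cells (2×10^6 cells/mL) were treated with 10 μM compound for 30 min, and aliquots were heated for 3 min over 48°C-58°C. Pooled aliquots were extracted in PBS with 0.5% NP-40 at 4°C, and the supernatant after 21,000xg for 90 min was measured by TMTpro 16plex LC-MS/MS with channel sums equalised. Reported thermal stability, relative to control samples and from duplicates, is a log2 fold change.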

UniProt P42331, sequence (P42331 whole entry, looked up): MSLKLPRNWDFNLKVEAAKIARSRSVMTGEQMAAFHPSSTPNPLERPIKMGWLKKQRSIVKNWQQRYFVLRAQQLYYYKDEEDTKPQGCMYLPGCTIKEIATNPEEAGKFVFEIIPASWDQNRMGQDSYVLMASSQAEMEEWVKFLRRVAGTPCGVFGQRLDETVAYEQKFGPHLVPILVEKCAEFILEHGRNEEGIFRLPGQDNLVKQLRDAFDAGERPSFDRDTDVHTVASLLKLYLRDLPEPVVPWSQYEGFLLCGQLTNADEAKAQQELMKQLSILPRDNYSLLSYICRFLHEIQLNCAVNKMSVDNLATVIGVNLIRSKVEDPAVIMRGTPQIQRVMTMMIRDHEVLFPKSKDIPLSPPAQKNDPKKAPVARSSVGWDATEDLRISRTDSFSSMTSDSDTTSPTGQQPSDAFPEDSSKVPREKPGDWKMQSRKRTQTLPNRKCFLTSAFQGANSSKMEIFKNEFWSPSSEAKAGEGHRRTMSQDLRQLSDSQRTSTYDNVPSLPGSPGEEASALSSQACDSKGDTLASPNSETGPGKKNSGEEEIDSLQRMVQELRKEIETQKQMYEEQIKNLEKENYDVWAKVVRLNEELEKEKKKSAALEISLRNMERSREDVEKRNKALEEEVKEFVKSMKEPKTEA
UniProt P15056, sequence (P15056 whole entry, looked up): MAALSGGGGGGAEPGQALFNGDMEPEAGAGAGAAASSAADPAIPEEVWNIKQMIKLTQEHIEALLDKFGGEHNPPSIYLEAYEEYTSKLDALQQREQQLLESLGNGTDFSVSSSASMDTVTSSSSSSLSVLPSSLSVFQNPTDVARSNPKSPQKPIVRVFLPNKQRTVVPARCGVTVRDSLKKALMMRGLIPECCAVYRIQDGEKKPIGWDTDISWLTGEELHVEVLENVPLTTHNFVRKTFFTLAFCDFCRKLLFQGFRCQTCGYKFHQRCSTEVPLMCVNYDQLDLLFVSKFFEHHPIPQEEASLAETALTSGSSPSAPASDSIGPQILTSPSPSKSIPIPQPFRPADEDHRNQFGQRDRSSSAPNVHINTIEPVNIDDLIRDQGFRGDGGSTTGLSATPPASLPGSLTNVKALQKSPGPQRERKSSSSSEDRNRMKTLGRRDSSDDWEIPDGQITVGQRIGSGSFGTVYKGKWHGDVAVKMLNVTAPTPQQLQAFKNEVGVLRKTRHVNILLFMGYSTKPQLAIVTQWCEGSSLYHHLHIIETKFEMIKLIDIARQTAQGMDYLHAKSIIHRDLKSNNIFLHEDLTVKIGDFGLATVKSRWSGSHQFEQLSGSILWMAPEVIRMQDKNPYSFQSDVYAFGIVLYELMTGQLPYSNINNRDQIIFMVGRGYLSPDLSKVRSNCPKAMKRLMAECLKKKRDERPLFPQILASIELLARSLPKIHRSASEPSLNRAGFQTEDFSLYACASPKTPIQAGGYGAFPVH
UniProt Q8N5I2, sequence (Q8N5I2 whole entry, looked up): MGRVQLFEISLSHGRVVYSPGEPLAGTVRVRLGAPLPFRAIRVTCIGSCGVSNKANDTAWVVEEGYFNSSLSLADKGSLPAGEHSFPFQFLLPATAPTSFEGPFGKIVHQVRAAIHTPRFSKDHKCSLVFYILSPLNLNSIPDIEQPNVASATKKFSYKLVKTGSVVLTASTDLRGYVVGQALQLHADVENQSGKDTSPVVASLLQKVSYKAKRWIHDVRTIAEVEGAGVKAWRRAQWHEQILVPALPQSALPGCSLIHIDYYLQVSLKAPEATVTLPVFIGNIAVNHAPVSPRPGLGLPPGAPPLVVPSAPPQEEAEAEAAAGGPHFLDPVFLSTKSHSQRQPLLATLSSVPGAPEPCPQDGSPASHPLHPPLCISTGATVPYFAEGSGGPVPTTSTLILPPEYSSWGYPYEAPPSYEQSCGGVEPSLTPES
UniProt Q96P47, sequence (Q96P47 whole entry, looked up): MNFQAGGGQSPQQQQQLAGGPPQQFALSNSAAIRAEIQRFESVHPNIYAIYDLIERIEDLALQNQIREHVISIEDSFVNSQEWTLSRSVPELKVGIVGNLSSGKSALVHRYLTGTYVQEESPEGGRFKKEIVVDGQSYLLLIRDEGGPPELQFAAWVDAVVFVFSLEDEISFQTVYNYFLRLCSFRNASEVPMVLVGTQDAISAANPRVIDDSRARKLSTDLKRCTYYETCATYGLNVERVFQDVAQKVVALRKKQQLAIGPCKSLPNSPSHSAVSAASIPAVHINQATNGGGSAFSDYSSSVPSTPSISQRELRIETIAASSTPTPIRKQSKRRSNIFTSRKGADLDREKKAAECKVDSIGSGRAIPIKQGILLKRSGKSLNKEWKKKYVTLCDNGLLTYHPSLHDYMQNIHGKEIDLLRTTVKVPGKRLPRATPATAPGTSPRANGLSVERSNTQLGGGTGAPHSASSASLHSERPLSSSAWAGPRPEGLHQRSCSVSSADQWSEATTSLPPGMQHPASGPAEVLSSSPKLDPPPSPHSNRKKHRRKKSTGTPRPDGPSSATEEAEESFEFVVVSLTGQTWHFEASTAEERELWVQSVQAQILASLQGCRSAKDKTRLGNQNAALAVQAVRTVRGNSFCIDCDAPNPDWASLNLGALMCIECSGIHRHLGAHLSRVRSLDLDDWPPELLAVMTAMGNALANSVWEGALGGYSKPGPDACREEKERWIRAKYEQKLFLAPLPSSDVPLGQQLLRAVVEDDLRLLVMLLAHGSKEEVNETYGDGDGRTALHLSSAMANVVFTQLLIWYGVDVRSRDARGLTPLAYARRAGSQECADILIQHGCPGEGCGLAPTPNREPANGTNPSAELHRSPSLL
UniProt Q9H6S1, sequence (Q9H6S1 whole entry, looked up): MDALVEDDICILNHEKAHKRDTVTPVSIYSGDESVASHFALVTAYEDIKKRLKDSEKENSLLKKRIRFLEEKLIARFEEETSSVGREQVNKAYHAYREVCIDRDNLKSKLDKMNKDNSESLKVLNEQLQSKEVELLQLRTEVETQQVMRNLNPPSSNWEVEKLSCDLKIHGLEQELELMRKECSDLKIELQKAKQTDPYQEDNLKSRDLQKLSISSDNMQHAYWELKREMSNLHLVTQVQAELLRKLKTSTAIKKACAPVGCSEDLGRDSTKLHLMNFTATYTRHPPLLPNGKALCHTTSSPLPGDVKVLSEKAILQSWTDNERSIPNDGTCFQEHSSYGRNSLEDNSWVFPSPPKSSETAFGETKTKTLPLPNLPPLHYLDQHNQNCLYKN
UniProt Q9H0E9, sequence (Q9H0E9 whole entry, looked up): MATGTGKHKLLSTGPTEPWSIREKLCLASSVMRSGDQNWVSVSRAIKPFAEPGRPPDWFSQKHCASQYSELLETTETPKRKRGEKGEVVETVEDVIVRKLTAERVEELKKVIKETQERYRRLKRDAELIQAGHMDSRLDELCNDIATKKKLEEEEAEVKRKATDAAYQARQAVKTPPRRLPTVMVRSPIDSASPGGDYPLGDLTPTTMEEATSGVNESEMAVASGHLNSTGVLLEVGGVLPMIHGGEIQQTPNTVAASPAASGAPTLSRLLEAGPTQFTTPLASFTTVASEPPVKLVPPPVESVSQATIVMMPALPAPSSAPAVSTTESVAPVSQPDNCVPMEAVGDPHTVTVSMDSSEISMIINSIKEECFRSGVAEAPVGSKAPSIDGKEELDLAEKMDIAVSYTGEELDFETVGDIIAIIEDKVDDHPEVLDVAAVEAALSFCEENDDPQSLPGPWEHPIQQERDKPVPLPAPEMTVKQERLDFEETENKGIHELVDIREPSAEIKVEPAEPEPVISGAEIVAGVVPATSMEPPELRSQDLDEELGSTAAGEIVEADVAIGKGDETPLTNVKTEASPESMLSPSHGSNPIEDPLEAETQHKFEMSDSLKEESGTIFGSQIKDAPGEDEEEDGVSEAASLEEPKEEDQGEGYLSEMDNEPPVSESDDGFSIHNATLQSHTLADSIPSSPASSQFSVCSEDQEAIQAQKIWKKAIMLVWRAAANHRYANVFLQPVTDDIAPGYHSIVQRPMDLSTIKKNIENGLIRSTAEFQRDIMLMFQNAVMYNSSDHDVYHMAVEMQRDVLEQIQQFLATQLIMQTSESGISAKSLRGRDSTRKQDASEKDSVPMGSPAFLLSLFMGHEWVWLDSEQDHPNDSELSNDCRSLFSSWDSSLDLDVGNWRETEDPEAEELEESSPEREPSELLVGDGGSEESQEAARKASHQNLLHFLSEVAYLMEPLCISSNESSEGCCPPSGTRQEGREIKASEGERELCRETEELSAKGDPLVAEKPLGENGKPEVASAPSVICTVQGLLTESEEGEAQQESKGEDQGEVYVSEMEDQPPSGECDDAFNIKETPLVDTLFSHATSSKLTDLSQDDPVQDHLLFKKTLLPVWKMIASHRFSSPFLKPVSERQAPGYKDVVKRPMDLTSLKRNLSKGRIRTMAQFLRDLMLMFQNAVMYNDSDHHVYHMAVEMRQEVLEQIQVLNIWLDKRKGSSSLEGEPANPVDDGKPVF
UniProt Q9HCU9, sequence (Q9HCU9 whole entry, looked up): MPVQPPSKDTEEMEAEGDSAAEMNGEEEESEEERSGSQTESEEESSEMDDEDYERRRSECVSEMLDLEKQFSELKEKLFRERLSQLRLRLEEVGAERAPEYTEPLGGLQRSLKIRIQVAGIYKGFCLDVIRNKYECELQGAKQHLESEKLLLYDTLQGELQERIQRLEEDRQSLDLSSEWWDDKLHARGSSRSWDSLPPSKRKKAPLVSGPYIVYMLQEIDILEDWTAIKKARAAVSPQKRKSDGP
UniProt Q9BTE6, sequence (Q9BTE6 whole entry, looked up): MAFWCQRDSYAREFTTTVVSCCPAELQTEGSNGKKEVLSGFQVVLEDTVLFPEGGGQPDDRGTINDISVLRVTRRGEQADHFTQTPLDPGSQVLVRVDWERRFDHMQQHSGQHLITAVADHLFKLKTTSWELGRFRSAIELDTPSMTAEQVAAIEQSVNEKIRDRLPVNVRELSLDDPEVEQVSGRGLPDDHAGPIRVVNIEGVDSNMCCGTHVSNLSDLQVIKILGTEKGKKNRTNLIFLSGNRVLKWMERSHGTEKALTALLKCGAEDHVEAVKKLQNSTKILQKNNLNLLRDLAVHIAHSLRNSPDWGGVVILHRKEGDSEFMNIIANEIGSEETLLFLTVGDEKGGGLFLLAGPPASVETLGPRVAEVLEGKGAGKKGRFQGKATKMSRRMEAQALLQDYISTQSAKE

log2 fold change, inactive:
BRMS1 (UniProt Q9HCU9) -0.178
BRD8 isoform 2 (UniProt Q9H0E9) -0.09
ABCA4 (UniProt P78363) 0.157
AARSD1 (UniProt Q9BTE6) 0.066
ATXN7L3 isoform 2 (UniProt Q14CW9) 0.051
ARHGAP25 isoform 4 (UniProt P42331) -0.049
BRIP1 (UniProt Q9BX63) 0.077
AGAP3 isoform 4 (UniProt Q96P47) -0.18
AUH (UniProt Q13825) 0.003
ALDH2 isoform 2 (UniProt P05091) -0.36
ABHD11 (UniProt Q8NFV4) -0.009
ARRDC1 (UniProt Q8N5I2) -0.001
ATXN3 isoform 1 (UniProt P54252) -0.015
BRAF (UniProt P15056) -0.067
ABCA3 (UniProt Q99758) 0
ALG14 (UniProt Q96F25) -0.123
AZI2 (UniProt Q9H6S1) -0.028

compound: c1cn2cc(-c3ccc4cn[nH]c4c3)nc(Nc3ccc(N4CCOCC4)cc3)c2n1 [entospletinib]; test: as above
In short: as §1

log2 fold change, inactive:
BRMS1 (UniProt Q9HCU9) 0.078
BRD8 isoform 2 (UniProt Q9H0E9) 0.045
ABCA4 (UniProt P78363) -0.079
AARSD1 (UniProt Q9BTE6) -0.371
ATXN7L3 isoform 2 (UniProt Q14CW9) 0.494
ARHGAP25 isoform 4 (UniProt P42331) 0.073
BRIP1 (UniProt Q9BX63) -0.055
AGAP3 isoform 4 (UniProt Q96P47) 0.036
AUH (UniProt Q13825) -0.068
ALDH2 isoform 2 (UniProt P05091) 0.118
ABHD11 (UniProt Q8NFV4) 0.006
ARRDC1 (UniProt Q8N5I2) -0.014
ATXN3 isoform 1 (UniProt P54252) 0.058
BRAF (UniProt P15056) 0.035
ABCA3 (UniProt Q99758) 0.141
ALG14 (UniProt Q96F25) -0.063
AZI2 (UniProt Q9H6S1) -0.142
